Measured values reported in PubChem BioAssay (Tox21).
Several values for one entry are separate records, joined by “and”; a condition that tells them apart may be missing. Equal values may be shown once. Inconclusive results are not listed. Activity calls are given as the source filed them. Unless noted, the call rests on the fitted dose curve; in most records, active means well fitted curve in the direction sought with a large enough effect in the repeat runs; inconclusive means weak or mixed curves; inactive means no such curve, though single readings can be large; an effect the other way counts as inactive or inconclusive.

How the values were obtained:
[1] = qHTS assay to identify small molecule antagonists of the peroxisome proliferator-activated receptor delta (PPARd) signaling pathway - cell viability counter screen (AID 743213); further: nearly all actives have a fitted effect of over 50% in size; further: potency means the concentration at half of the fitted maximal effect
How it was run: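 Cytotoxicity counter screen: CellTiter-Glo luminescence read 30 min after addition, in the same wells as the reporter assay. There, PPARd UAS-bla HEK293H cells (3000/well) were treated 17 h at 37 C with compound and 300 nM L165041.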

[2] = qHTS assay to identify small molecule agonists of the farnesoid-X-receptor (FXR) signaling pathway - cell viability counter screen (AID 743218); further: nearly all actives have a fitted effect of over 45% in size; further: potency means the concentration at half of the fitted maximal effect
How it was run: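 FXR-UAS-bla HEK 293T cells exposed to compounds for 16 h at 37C. Cytotoxicity read in the same wells by CellTiter-Glo luminescence after 30 min at room temperature, following the beta-lactamase FRET read.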

[3] = qHTS assay to identify small molecule antagonists of the farnesoid-X-receptor (FXR) signaling pathway - cell viability counter screen (AID 743221; active means well fitted cell-killing curve with a large enough effect in the repeat runs, not every such curve was filed as active; further: nearly all actives have a fitted effect of over 50% in size; further: potency means the concentration at half of the fitted maximal effect)
How it was run: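 FXR-UAS-bla HEK 293T cells were treated with test compounds plus chenodeoxycholic acid (50 uM final) for 16 h at 37 C. Cell viability in the same wells was then read as CellTiter-Glo luminescence after 30 min at room temperature.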

[4] = qHTS assay to identify small molecule agonists of the vitamin D receptor (VDR) signaling pathway - cell viability counter screen (AID 743224); further: nearly all actives have a fitted effect of over 50% in size; further: potency means the concentration at half of the fitted maximal effect
How it was run: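 VDR-bla cells, 4 h after plating, exposed to compounds for 16 h at 37C; viability then read in the same wells as CellTiter-Glo luminescence after 30 min at room temperature, following the bla FRET read.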

[5] = qHTS assay to identify small molecule antagonists of the vitamin D receptor (VDR) signaling pathway - cell viability counter screen (AID 743225); further: nearly all actives have a fitted effect of over 50% in size; further: potency means the concentration at half of the fitted maximal effect
How it was run: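 VDR-bla HEK 293T cells, 4 h pre-incubation at 37C, then compound plus 1-alpha,25-dihydroxyvitamin D3 (3 nM final) for 16 h. After the beta-lactamase FRET read, CellTiter-Glo was added to the same wells; luminescence after 30 min at room temperature.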

[6] = target: Vitamin D3 receptor (Homo sapiens) (UniProt P11473); experiment: qHTS assay to identify small molecule antagonists of the vitamin D receptor (VDR) signaling pathway (AID 743223; active means well fitted inhibition curve with a large enough effect in the signal ratio in the repeat runs, not every such curve was filed as active; the % refers to the signal ratio)
Sequence of Vitamin D3 receptor (Homo sapiens) (P11473 whole entry, looked up): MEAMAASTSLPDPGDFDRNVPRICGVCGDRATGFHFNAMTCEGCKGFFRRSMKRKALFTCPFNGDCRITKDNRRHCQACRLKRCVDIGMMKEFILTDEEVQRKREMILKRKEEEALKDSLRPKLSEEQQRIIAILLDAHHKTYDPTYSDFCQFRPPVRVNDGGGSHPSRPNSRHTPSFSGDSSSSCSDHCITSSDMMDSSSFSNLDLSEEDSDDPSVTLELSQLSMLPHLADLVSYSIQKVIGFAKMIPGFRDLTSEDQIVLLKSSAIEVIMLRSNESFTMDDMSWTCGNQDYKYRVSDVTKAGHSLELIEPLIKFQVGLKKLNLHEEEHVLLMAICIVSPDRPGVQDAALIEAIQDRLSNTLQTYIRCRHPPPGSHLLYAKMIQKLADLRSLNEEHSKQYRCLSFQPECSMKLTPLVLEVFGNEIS
How it was run: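 VDR-bla cells were plated, incubated 4 h at 37C, then given compound and 1alpha,25-dihydroxyvitamin D3 (3 nM final). After 16 h at 37C, LiveBLAzer B/G FRET substrate was added for 2 h at room temperature and fluorescence read.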

[7] = target: Bile acid receptor (Homo sapiens) (UniProt Q96RI1); experiment: qHTS assay to identify small molecule agonists of the farnesoid-X-receptor (FXR) signaling pathway (AID 743220; active means well fitted activation curve with a large enough effect in the signal ratio in the repeat runs, not every such curve was filed as active; the % refers to the signal ratio)
Sequence of Bile acid receptor (Homo sapiens) (Q96RI1 whole entry, looked up): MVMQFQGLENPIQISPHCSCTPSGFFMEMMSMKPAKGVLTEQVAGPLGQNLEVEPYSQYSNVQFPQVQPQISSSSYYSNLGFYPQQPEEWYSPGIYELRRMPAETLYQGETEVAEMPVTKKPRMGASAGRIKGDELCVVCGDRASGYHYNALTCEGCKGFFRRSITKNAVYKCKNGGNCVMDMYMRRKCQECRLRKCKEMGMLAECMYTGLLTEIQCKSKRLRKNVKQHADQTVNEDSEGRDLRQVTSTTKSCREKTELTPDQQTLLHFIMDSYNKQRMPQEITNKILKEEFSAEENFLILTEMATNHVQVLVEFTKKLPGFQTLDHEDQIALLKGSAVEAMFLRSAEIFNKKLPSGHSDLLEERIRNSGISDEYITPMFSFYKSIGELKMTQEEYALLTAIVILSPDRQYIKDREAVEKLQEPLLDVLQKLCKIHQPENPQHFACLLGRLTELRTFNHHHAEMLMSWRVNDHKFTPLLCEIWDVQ
How it was run: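 Beta-lactamase reporter under UAS control in GeneBLAzer FXR HEK 293T cells (5000/well) measured with LiveBLAzer FRET substrate after 2 h at room temperature. Compound exposure lasted 16 h at 37C.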

[8] = target: Vitamin D3 receptor (Homo sapiens) (UniProt P11473); experiment: qHTS assay to identify small molecule agonists of the vitamin D receptor (VDR) signaling pathway (AID 743222; calls by dose curve)
How it was run: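 VDR-bla cells plated 4 h at 37 C, then exposed to compounds for 16 h at 37 C. Beta-lactamase reporter activity measured by fluorescence after 2 h room-temperature loading with LiveBLAzer B/G FRET substrate.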
On the % scale 0 is the no-effect control and ±100 the full control effect.

Row | Structure (SMILES) | Potency [1] | Potency [2] | Potency [3] | Potency [4] | Potency [5] | Potency [6] | outcome [7] | Potency [8]
1 | [Cd+2].[Cl-].[Cl-] | 7.83 µM (active) and 1.23 µM (active) | 11.1 µM (active) and 6.16 µM (active) | 12.4 µM (active) and 19.5 µM (active) | 1.75 µM (active) and 1.23 µM (active) | 8.78 µM (active) and 2.45 µM (active) |  |  | 
2 | CCCCN(CCCC)C(=S)[S-].CCCCN(CCCC)C(=S)[S-].[Zn+2] | 12.3 µM (active) | 8.7 µM (active) | 13.8 µM (active) | 5.49 µM (active) | 11 µM (active) |  |  | 
3 | COc1cc(N)c(Cl)cc1C(=O)NC1CN2CCC1CC2 (centres undefined) | inactive | inactive | inactive | inactive | inactive |  |  | 
4 | O=c1c(C2CC(c3ccc(-c4ccc(Br)cc4)cc3)Cc3ccccc32)c(O)sc2ccccc12 (centres undefined) | inactive |  | inactive |  |  | inactive |  | 
5 | CCN(CC)C(=S)[S-].CCN(CC)C(=S)[S-].[Zn+2] | 0.433 µM (active) | 3.44 µM (active) | 6.86 µM (active) | 0.217 µM (active) | 3.06 µM (active) |  |  | 
6 | CC(C)CC(C)Nc1ccc(Nc2ccccc2)cc1 (centres undefined) | 38.3 µM (active) |  |  | 38.3 µM (active) | 48.2 µM (active) |  |  | 
7 | CCCCCCCCCCCCCCCC[N+](C)(C)C | 21.1 µM (active) and 3.89 µM (active) | 14.9 µM (active) and 43.6 µM (active) | 23.7 µM (active) and 49 µM (active) | 21.1 µM (active) and 24.5 µM (active) | 21.1 µM (active) and 21.9 µM (active) and 23.9 µM (active) |  |  | 
8 | c1ccc2cc3c(cc2c1)-c1cccc2cccc-3c12 | inactive | inactive | inactive | inactive | inactive |  |  | 
9 | CC(C)[C@H](C(=O)OC(C#N)c1cccc(Oc2ccccc2)c1)c1ccc(OC(F)F)cc1 (some centres undefined) | inactive |  | inactive | inactive |  |  | inactive | inactive
10 | Clc1ccc(CSC(Cn2ccnc2)c2ccc(Cl)cc2Cl)cc1 (centres undefined) | 33.5 µM (active) |  | 23.7 µM (active) | 29.8 µM (active) |  |  |  | inactive
11 | CCOCn1c(-c2ccc(Cl)cc2)c(C#N)c(Br)c1C(F)(F)F | 30.9 µM (active) | 12.3 µM (active) | 27.5 µM (active) | 3.47 µM (active) | 4.9 µM (active) |  |  | 
12 | BrC(Br)C(Br)(Br)Br | 39.1 µM (active) |  | inactive |  |  |  | inactive | inactive
13 | ClC(Cl)=C(Cl)Cl | inactive |  | inactive | inactive |  | inactive |  | inactive
14 | CC(=O)[O-].CC(=O)[O-].O.O.[Cd+2] | 19.2 µM (active) | 1.53 µM (active) | 1.21 µM (active) | 1.21 µM (active) | 15.3 µM (active) |  |  | 
15 | Cc1cc(SCc2sc(-c3ccc(C(F)(F)F)c(F)c3)nc2C)ccc1OCC(=O)O | 12.3 µM (active) |  | inactive | 49 µM (active) | 21.9 µM (active) |  |  | 
16 | c1ccc2c(c1)[nH]c1cnccc12 | inactive | inactive | inactive | inactive | inactive |  |  | 
17 | O=CC(Br)(Br)Br | 48.8 µM (active) | 13.8 µM (active) | 24.5 µM (active) | 17.3 µM (active) | 48.8 µM (active) |  |  | 
18 | CC(C)(O)c1cnn2c(-c3ccc(F)c(-c4c(F)cccc4C#N)c3)cnc2n1 | inactive |  |  | 27.5 µM (active) |  |  |  | 
19 | CCCCCCCCCCCCCC[P+](CCCCCC)(CCCCCC)CCCCCC (tested in a mixture with another compound) | 11 µM (active) | 7.76 µM (active) | 6.92 µM (active) | 3.09 µM (active) | 2.75 µM (active) |  |  | 
20 | C[C@@H]1O[C@@H](O[C@@H]2C=C3CC[C@@H]4[C@H](CC[C@]5(C)[C@@H](c6ccc(=O)oc6)CC[C@]45O)[C@@]3(C)CC2)[C@H](O)[C@H](O)[C@H]1O | 0.0119 µM (active) |  | 0.0106 µM (active) | 0.0133 µM (active) | 0.0134 µM (active) |  |  | 
21 | CCCCCCCCCCCCCCCC[n+]1ccccc1 | 25.7 µM (active) and 21.9 µM (active) and 24.2 µM (active) |  | 51.3 µM (active) and 43.6 µM (active) and 29.8 µM (active) | 25.7 µM (active) [middle of 4 runs] | 24.2 µM (active) [middle of 4 runs] |  |  | 
22 | C=CC(=O)OCCCCOC(=O)C=C | 43.6 µM (active) | 54.9 µM (active) |  |  | inactive |  |  | 
23 | CC(c1ccc(O)cc1)c1ccc(O)cc1 | inactive |  | inactive | inactive | inactive |  |  | 
24 | Clc1ccc(COC(Cn2ccnc2)c2ccc(Cl)cc2Cl)cc1 (centres undefined) | 40.7 µM (active) and 24.4 µM (active) | 32.3 µM (active) and 19.4 µM (active) and 26.6 µM (active) | 40.7 µM (active) and 17.3 µM (active) and 26.6 µM (active) | 20.4 µM (active) and 13.7 µM (active) and 26.6 µM (active) | 45.7 µM (active) and 48.8 µM (active) |  |  | 
25 | C[C@]12CC[C@H]3[C@@H](CCC4=CC(=O)CC[C@@]43C)[C@@H]1CC[C@@H]2O | inactive |  | inactive | inactive |  |  |  | 
26 | O=[N+]([O-])c1cc([N+](=O)[O-])c2ccccc2c1 | inactive |  | inactive | inactive | inactive |  |  | 
27 | O=[N+]([O-])c1cc(C(F)(F)F)c(Cl)c([N+](=O)[O-])c1Cl | 7.76 µM (active) | 7.76 µM (active) | 38.9 µM (active) | 12.3 µM (active) | 21.9 µM (active) |  |  | 
28 | CSCCCN=C=S | inactive |  | inactive |  | inactive |  |  | inactive
29 | C[C@@H]1O[C@@H](O[C@H]2C[C@@H](O)[C@]3(CO)[C@H]4[C@H](O)C[C@]5(C)[C@@H](C6=CC(=O)OC6)CC[C@]5(O)[C@@H]4CC[C@]3(O)C2)[C@H](O)[C@H](O)[C@H]1O | 16.5 nM (active) and 133 nM (active) |  |  | 16.5 nM (active) and 75 nM (active) | 16.5 nM (active) and 107 nM (active) |  |  | 
30 | COc1ccc(/C(=C/C(=O)N2CCOCC2)c2ccc(Cl)cc2)cc1OC | inactive |  | inactive | inactive |  |  | inactive | inactive
